biological target: T1, GST-Nv-NF-kB (Ser allele) (Nematostella vectensis, UniProt A7UNT2 2-411); experiment: protein-binding microarray (PBM); PBM: ~300 nM protein, 6 mM HEPES pH 7.8, 80 mM KCl, 0.5 mM EDTA, 0.5 mM EGTA, 6% glycerol, 35 ng/ul poly-dIdC, 1% milk, 1 h, room temperature; Ap Aiptasia and Nv Nematostella (sea anemones) / Co Capsaspora / Aq Amphimedon (sponge) / Dm Drosophila / Hu human; RHD is the Rel homology domain; high values mean tight binding; conditions: dsDNA, one strand shown
T1 sequence: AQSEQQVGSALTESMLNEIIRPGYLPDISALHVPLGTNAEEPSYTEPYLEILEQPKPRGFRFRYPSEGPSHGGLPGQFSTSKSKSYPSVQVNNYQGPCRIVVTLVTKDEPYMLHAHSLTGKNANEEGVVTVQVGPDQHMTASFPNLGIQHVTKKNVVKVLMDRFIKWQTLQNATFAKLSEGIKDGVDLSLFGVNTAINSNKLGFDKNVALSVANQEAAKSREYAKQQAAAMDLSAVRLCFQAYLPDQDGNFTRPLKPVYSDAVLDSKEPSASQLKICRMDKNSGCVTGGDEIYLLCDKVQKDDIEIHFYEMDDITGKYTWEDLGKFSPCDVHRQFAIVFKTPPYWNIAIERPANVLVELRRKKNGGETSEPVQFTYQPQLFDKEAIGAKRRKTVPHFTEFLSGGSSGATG

| Sequence | binding signal [z-score] |
| --- | --- |
| CCGATTAACATCATGGTGGGAAATGATGTTAATCGGGTCTTGATTCGCTTGACGCTGCTG | 2.25 |
| CCGATTAACATCAGGGGATCCCATGATGTTAATCGGGTCTTGATTCGCTTGACGCTGCTG | 6.24 |
| CCGATTAACATCAGGGAATGTACTGATGTTAATCGGGTCTTGATTCGCTTGACGCTGCTG | 3.55 |
| CCGATTAACATCAGGGAATTATATGATGTTAATCGGGTCTTGATTCGCTTGACGCTGCTG | 5.77 |
| CCGATTAACATCAGGGGGCAAGATGATGTTAATCGGGTCTTGATTCGCTTGACGCTGCTG | 1.92 |
| CCGATTAACATCAGGAAGTCCCATGATGTTAATCGGGTCTTGATTCGCTTGACGCTGCTG | 4.19 |
| CCGATTAACATCAATTCCCATGATGATGTTAATCGGGTCTTGATTCGCTTGACGCTGCTG | 1.33 |
| CCGATTAACATCACGGGTTTCCCTGATGTTAATCGGGTCTTGATTCGCTTGACGCTGCTG | 4.88 |
| CCGATTAACATCACTTGGGAAACTGATGTTAATCGGGTCTTGATTCGCTTGACGCTGCTG | 2.07 |
| CCGATTAACATCACAGGGAAAAATGATGTTAATCGGGTCTTGATTCGCTTGACGCTGCTG | 5.18 |
| CCGATTAACATCACGGAAAACCCTGATGTTAATCGGGTCTTGATTCGCTTGACGCTGCTG | 1.92 |
| CCGATTAACATCAAAATAATCCCTGATGTTAATCGGGTCTTGATTCGCTTGACGCTGCTG | 3.57 |
| CCGATTAACATCAGGACACTCCCTGATGTTAATCGGGTCTTGATTCGCTTGACGCTGCTG | 1.43 |
| CCGATTAACATCAGACCTTCCCCTGATGTTAATCGGGTCTTGATTCGCTTGACGCTGCTG | 4.59 |
| CCGATTAACATCAGGGGTTTTGATGATGTTAATCGGGTCTTGATTCGCTTGACGCTGCTG | 3.32 |
| CCGATTAACATCACAAACGGGGCTGATGTTAATCGGGTCTTGATTCGCTTGACGCTGCTG | 1.73 |
| CCGATTAACATCAAAAATTTACCTGATGTTAATCGGGTCTTGATTCGCTTGACGCTGCTG | 6.08 |
| CCGATTAACATCACAAAAATCCCTGATGTTAATCGGGTCTTGATTCGCTTGACGCTGCTG | 5.52 |
| CCGATTAACATCAGGGGATCTACTGATGTTAATCGGGTCTTGATTCGCTTGACGCTGCTG | 5.35 |
| CCGATTAACATCAACACCCCCCCTGATGTTAATCGGGTCTTGATTCGCTTGACGCTGCTG | 3.82 |

| Sequence | binding signal [z-score] |
| --- | --- |
| CCGATTAACATCACACCCCCCCCTGATGTTAATCGGGTCTTGATTCGCTTGACGCTGCTG | 3.66 |
| CCGATTAACATCAGGACTGTCCCTGATGTTAATCGGGTCTTGATTCGCTTGACGCTGCTG | 2.57 |
| CCGATTAACATCAGATTCTCCCCTGATGTTAATCGGGTCTTGATTCGCTTGACGCTGCTG | 6.01 |
| CCGATTAACATCAGGTACTTCCATGATGTTAATCGGGTCTTGATTCGCTTGACGCTGCTG | 5.91 |
| CCGATTAACATCACGGACTCCCCTGATGTTAATCGGGTCTTGATTCGCTTGACGCTGCTG | 4.46 |
| CCGATTAACATCAGAACTTCCCATGATGTTAATCGGGTCTTGATTCGCTTGACGCTGCTG | 2.2 |
| CCGATTAACATCACCACTTTCCCTGATGTTAATCGGGTCTTGATTCGCTTGACGCTGCTG | 5.06 |
| CCGATTAACATCAGGGGAAGGAATGATGTTAATCGGGTCTTGATTCGCTTGACGCTGCTG | 6.09 |
| CCGATTAACATCAGGACTCTCCCTGATGTTAATCGGGTCTTGATTCGCTTGACGCTGCTG | 2.28 |
| CCGATTAACATCAGGAAATTTCCTGATGTTAATCGGGTCTTGATTCGCTTGACGCTGCTG | 2.16 |
| CCGATTAACATCAGTCCCTAAGCTGATGTTAATCGGGTCTTGATTCGCTTGACGCTGCTG | 1.05 |
| CCGATTAACATCAACGTATTCCCTGATGTTAATCGGGTCTTGATTCGCTTGACGCTGCTG | 3.53 |
| CCGATTAACATCAGAAATCCCGATGATGTTAATCGGGTCTTGATTCGCTTGACGCTGCTG | 2.04 |
| CCGATTAACATCACTAATTTCCCTGATGTTAATCGGGTCTTGATTCGCTTGACGCTGCTG | 6.51 |
| CCGATTAACATCAAGGGGGTAAATGATGTTAATCGGGTCTTGATTCGCTTGACGCTGCTG | 4.81 |
| CCGATTAACATCAGGACTACCCCTGATGTTAATCGGGTCTTGATTCGCTTGACGCTGCTG | 1.61 |
| CCGATTAACATCAGGGCCCCCCCTGATGTTAATCGGGTCTTGATTCGCTTGACGCTGCTG | 3.34 |
| CCGATTAACATCAGAAATTTTCCTGATGTTAATCGGGTCTTGATTCGCTTGACGCTGCTG | 1.33 |
| CCGATTAACATCAGGGATTCCCATGATGTTAATCGGGTCTTGATTCGCTTGACGCTGCTG | 3.26 |

biological target: GST-Hu-p50 (Homo sapiens, UniProt P19838 7-356); experiment: as above; conditions: dsDNA, one strand shown
Sequence (P19838 7-356): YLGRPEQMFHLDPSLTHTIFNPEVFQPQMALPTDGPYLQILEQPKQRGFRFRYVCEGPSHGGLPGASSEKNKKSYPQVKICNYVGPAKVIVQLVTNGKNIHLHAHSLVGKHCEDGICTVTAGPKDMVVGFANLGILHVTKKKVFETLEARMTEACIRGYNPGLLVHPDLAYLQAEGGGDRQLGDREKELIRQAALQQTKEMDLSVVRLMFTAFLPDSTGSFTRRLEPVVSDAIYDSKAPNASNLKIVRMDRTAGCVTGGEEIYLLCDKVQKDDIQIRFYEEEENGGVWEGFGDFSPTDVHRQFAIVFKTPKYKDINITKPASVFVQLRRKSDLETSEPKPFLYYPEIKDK

| Sequence | binding signal [z-score] |
| --- | --- |
| CCGATTAACATCATGGTGGGAAATGATGTTAATCGGGTCTTGATTCGCTTGACGCTGCTG | 2.18 |
| CCGATTAACATCAGGGGATCCCATGATGTTAATCGGGTCTTGATTCGCTTGACGCTGCTG | 4.5 |
| CCGATTAACATCAGGGAATGTACTGATGTTAATCGGGTCTTGATTCGCTTGACGCTGCTG | 2.72 |
| CCGATTAACATCAGGGAATTATATGATGTTAATCGGGTCTTGATTCGCTTGACGCTGCTG | 4.39 |
| CCGATTAACATCAGGGGGCAAGATGATGTTAATCGGGTCTTGATTCGCTTGACGCTGCTG | 2.2 |
| CCGATTAACATCAGGAAGTCCCATGATGTTAATCGGGTCTTGATTCGCTTGACGCTGCTG | 4.09 |
| CCGATTAACATCAATTCCCATGATGATGTTAATCGGGTCTTGATTCGCTTGACGCTGCTG | 1.61 |
| CCGATTAACATCACGGGTTTCCCTGATGTTAATCGGGTCTTGATTCGCTTGACGCTGCTG | 3.17 |
| CCGATTAACATCACTTGGGAAACTGATGTTAATCGGGTCTTGATTCGCTTGACGCTGCTG | 1.38 |
| CCGATTAACATCACAGGGAAAAATGATGTTAATCGGGTCTTGATTCGCTTGACGCTGCTG | 3.13 |
| CCGATTAACATCACGGAAAACCCTGATGTTAATCGGGTCTTGATTCGCTTGACGCTGCTG | 2.12 |
| CCGATTAACATCAAAATAATCCCTGATGTTAATCGGGTCTTGATTCGCTTGACGCTGCTG | 3.58 |
| CCGATTAACATCAGGACACTCCCTGATGTTAATCGGGTCTTGATTCGCTTGACGCTGCTG | 1.94 |
| CCGATTAACATCAGACCTTCCCCTGATGTTAATCGGGTCTTGATTCGCTTGACGCTGCTG | 4.03 |
| CCGATTAACATCAGGGGTTTTGATGATGTTAATCGGGTCTTGATTCGCTTGACGCTGCTG | 3.98 |
| CCGATTAACATCACAAACGGGGCTGATGTTAATCGGGTCTTGATTCGCTTGACGCTGCTG | 2.88 |
| CCGATTAACATCAAAAATTTACCTGATGTTAATCGGGTCTTGATTCGCTTGACGCTGCTG | 3.82 |
| CCGATTAACATCACAAAAATCCCTGATGTTAATCGGGTCTTGATTCGCTTGACGCTGCTG | 5.26 |
| CCGATTAACATCAGGGGATCTACTGATGTTAATCGGGTCTTGATTCGCTTGACGCTGCTG | 4.5 |
| CCGATTAACATCAACACCCCCCCTGATGTTAATCGGGTCTTGATTCGCTTGACGCTGCTG | 3.88 |

| Sequence | binding signal [z-score] |
| --- | --- |
| CCGATTAACATCACACCCCCCCCTGATGTTAATCGGGTCTTGATTCGCTTGACGCTGCTG | 3.76 |
| CCGATTAACATCAGGACTGTCCCTGATGTTAATCGGGTCTTGATTCGCTTGACGCTGCTG | 3.92 |
| CCGATTAACATCAGATTCTCCCCTGATGTTAATCGGGTCTTGATTCGCTTGACGCTGCTG | 4.4 |
| CCGATTAACATCAGGTACTTCCATGATGTTAATCGGGTCTTGATTCGCTTGACGCTGCTG | 2.98 |
| CCGATTAACATCACGGACTCCCCTGATGTTAATCGGGTCTTGATTCGCTTGACGCTGCTG | 3.34 |
| CCGATTAACATCAGAACTTCCCATGATGTTAATCGGGTCTTGATTCGCTTGACGCTGCTG | 1.47 |
| CCGATTAACATCACCACTTTCCCTGATGTTAATCGGGTCTTGATTCGCTTGACGCTGCTG | 3.47 |
| CCGATTAACATCAGGGGAAGGAATGATGTTAATCGGGTCTTGATTCGCTTGACGCTGCTG | 3.5 |
| CCGATTAACATCAGGACTCTCCCTGATGTTAATCGGGTCTTGATTCGCTTGACGCTGCTG | 3.64 |
| CCGATTAACATCAGGAAATTTCCTGATGTTAATCGGGTCTTGATTCGCTTGACGCTGCTG | 2.5 |
| CCGATTAACATCAGTCCCTAAGCTGATGTTAATCGGGTCTTGATTCGCTTGACGCTGCTG | 2.51 |
| CCGATTAACATCAACGTATTCCCTGATGTTAATCGGGTCTTGATTCGCTTGACGCTGCTG | 1.19 |
| CCGATTAACATCAGAAATCCCGATGATGTTAATCGGGTCTTGATTCGCTTGACGCTGCTG | 2.55 |
| CCGATTAACATCACTAATTTCCCTGATGTTAATCGGGTCTTGATTCGCTTGACGCTGCTG | 3.94 |
| CCGATTAACATCAAGGGGGTAAATGATGTTAATCGGGTCTTGATTCGCTTGACGCTGCTG | 4.37 |
| CCGATTAACATCAGGACTACCCCTGATGTTAATCGGGTCTTGATTCGCTTGACGCTGCTG | 3.02 |
| CCGATTAACATCAGGGCCCCCCCTGATGTTAATCGGGTCTTGATTCGCTTGACGCTGCTG | 4.39 |
| CCGATTAACATCAGAAATTTTCCTGATGTTAATCGGGTCTTGATTCGCTTGACGCTGCTG | 2.13 |
| CCGATTAACATCAGGGATTCCCATGATGTTAATCGGGTCTTGATTCGCTTGACGCTGCTG | 3.48 |
